# This excerpt belongs to a sample that is enriched for hits.
# VACV Venus inh = inhibitors of vaccinia virus (Venus reporter) | hit rate 0.46% among 330,000 | Vaccinia virus Venus reporter expression, fluorescence | Potency, µM (top dose mostly 36.5 µM), hits mostly inhibitors; calls by dose curve; tested in A549 cells; further: nearly all actives have a fitted effect of over 30% in size
# Marburg entry inh = Marburg virus entry inhibition | hit rate 1.8% among 300,000 | Marburg virus pseudotyped entry inhibition, cell reporter | Potency, µM (top dose mostly 37.8 µM), actives largely listed as inhibitors; calls by dose curve; tested in HEK293 cells
# Shiga toxin inh = inhibitors of Shiga toxin in Vero cells; AID 2315; inhibition, % at 38.7 µM; hit rate 9.2% among 290,000; Vero cells, Shiga toxin protein synthesis inhibition reporter; in the data active means inhibition mostly above about 28%, no sharp cut-off; inactive means mostly below about 43%
# Lassa entry inh = inhibitors of Lassa virus binding or cell entry. Lassa virus pseudotype entry inhibition, cell reporter. Potency, µM (series often up to 37.9 µM), hits mostly inhibitors. hit rate 1.2% among 300,000. AID 540256; calls by dose curve; tested in HEK293 cells; further: nearly all actives have a fitted effect of over 50% in size
# Cycloheximide cs = affects cycloheximide protein synthesis inhibition readout, counter-screen | cell reporter, cycloheximide protein synthesis inhibition counterscreen | max response, % | hit rate 12% among 300,000 | AID 2314; in the data active means max response mostly above about 13%, no sharp cut-off; inactive means mostly below about 14%; further: read at 38.3 µM for the half of the compounds with a filed dose
# VACV mCherry inh = vaccinia inhibition (mCherry reporter) | hit rate 0.63% among 310,000 | Vaccinia virus mCherry reporter infection, fluorescence | AID 720579 | Potency, µM (doses to about 36.5 µM), hits mostly inhibitors; calls by dose curve; tested in A549 cells; further: nearly all actives have a fitted effect of over 35% in size
# Numbers stand for hits; n = inactive; u = inconclusive; x = not tested or not shown; + = active, no number.
SMILES,VACV Venus inh,Marburg entry inh,Shiga toxin inh,Lassa entry inh,Cycloheximide cs,VACV mCherry inh
Cc1ccc(C(=O)Nc2ccc(N3CCOCC3)cc2)cc1,n,n,n,n,65,n
O=C(CN(Cc1ccc2c(c1)OCO2)C(=O)CNS(=O)(=O)c1ccccc1)NCc1ccco1,n,n,n,n,n,x
Cc1cc(NC(=O)COC(=O)C2CCN(C(=O)c3ccc(Cl)cc3)CC2)no1,n,n,n,n,n,n
CC(C)[C@H](NC(=O)c1ccccc1F)C(=O)Nc1nc2c(s1)CCCC2,n,n,n,n,42,n
CCOc1ccc(CCNC(=O)COC(=O)c2nn(C)c(=O)c3ccccc23)cc1OCC,n,n,x,n,x,n
COc1cc(O)c(C(C)=O)c(OC)c1,n,x,x,x,x,n
Cc1ccccc1Cn1ccn(-c2ccc(F)c(F)c2)c(=O)c1=O,n,x,x,n,x,n
COC(=O)CSc1nnc(-c2ccccc2OC)o1,x,n,n,n,n,x
CC12CCC3c4ccc(OC(=O)N(CCCl)CCCl)cc4CCC3C1CCC2O (stereo not drawn),u,u,x,5.62µM,x,n
CCOC(=O)c1sc2ncnc(NCC(c3cccs3)N(C)C)c2c1C (stereo not drawn),x,u,n,n,24.0,x
NS(=O)(=O)c1ccc(NC(=O)COC(=O)CCc2ccccc2)cc1,n,n,n,n,n,n
COc1ccc(-c2cc(C(=O)OCC(=O)Nc3cc(C)on3)c3ccccc3n2)cc1OC,n,n,n,n,n,x
CCCn1c(C)cc(C(=O)COc2ncnc3sccc23)c1C,x,n,104.5,u,44.0,x
CCCOc1ccc(/C=C2\SC(N)=NC2=O)cc1OC,x,x,n,x,n,x
COc1cccc(Cn2c(NCc3ccc(C)cc3)nc3c2c(=O)n(C)c(=O)n3C)c1,n,n,x,n,x,n
Cc1ccccc1C(=O)NC(=O)Nc1ccc(-n2nc(C(F)(F)F)cc2C(F)(F)F)cc1,n,n,x,n,x,n
NC(=O)c1cc(-c2ccccc2)sc1NC(=O)Cc1ccc(S(=O)(=O)N2CCOCC2)s1,x,n,n,n,n,x
Cc1ccc(-n2nnc(-c3nccn3C)n2)cc1,n,x,n,x,10.8,n
c1ccc(N2CCN(c3ncccn3)CC2)cc1,u,n,n,u,21.9,x
COc1ccc(C(=O)NC(=S)N2CCC(C)CC2)cc1,n,u,n,n,25.6,n
CCC(C)(C)C1CCC2(CC1)NC(=O)N(CC(=O)N(C)CC(=O)Nc1ccccc1C(F)(F)F)C2=O (stereo not drawn),n,n,53,n,58,n
CC(C)=NOc1cc(NC(=O)CCl)cc([N+](=O)[O-])c1,n,23.1µM,n,17.8µM,n,u
C/C(=N/O)C(=O)NCCCn1ccnc1,x,n,x,x,x,x
COc1ccc(S(=O)(=O)N(C)CC(=O)Nc2ccc3c(c2)OCO3)cc1,n,n,n,n,n,n
COc1ccccc1NC(=O)c1c(C)nn(-c2ccccc2)c1Cl,x,x,n,x,14,x
SMILES,VACV Venus inh,Marburg entry inh,Shiga toxin inh,Lassa entry inh,Cycloheximide cs,VACV mCherry inh
Cc1cc(Cl)n2ncc(-c3ccccc3)c2n1,n,u,62.5,u,57.4,n
CCN1CCc2c(OCC(=O)N3N=C(c4cccs4)CC3c3ccc(F)cc3)cccc2C1=O (stereo not drawn),u,u,n,11µM,n,u
O=C(NC(=S)Nc1ccccn1)c1ccc(-c2ccccc2)cc1,n,u,127,n,63,11µM
COc1ccc(NC(=O)c2onc(C)c2Cl)cc1,x,x,89,x,40,x
CCOC(=O)c1cnc2c(ccc3ccccc32)c1Cl,n,n,121.1,n,21.4,n
Cc1cccc(Cn2c(SCc3ccc(C(=O)NCc4ccccc4F)cc3)nc3ccncc32)c1,n,u,x,x,x,u
CCOc1ccc(NC(=O)c2ccccc2O)cc1,n,u,n,u,12,x
Cc1cc(-c2nnc(CCC(=O)NC(C)c3ccccc3Cl)o2)no1 (stereo not drawn),n,n,n,x,n,n
CC(=O)Nc1cccc(OCc2ccc(S(=O)(=O)Cc3ccccc3)cc2)c1,n,n,64,n,40,n
COc1ccc(-c2nnc3c4ccccc4c(C)nn23)cc1,x,n,n,n,28.1,x
O=C(Nc1cc(C(F)(F)F)ccc1Cl)c1cc(S(=O)(=O)NCc2ccccc2)ccc1F,n,x,x,n,x,n
CCCC(C)NC(=O)c1ccc2[nH]c3c(c2c1)CC(C)CC3 (stereo not drawn),n,n,n,n,28,x
O=C(NC(=S)Nc1cc([N+](=O)[O-])ccc1O)c1ccc2c(c1)OCO2,u,u,83,u,42,u
CCC(=O)Nc1cccc(C(=O)/C=C/c2ccc(F)cc2)c1,x,15µM,n,u,17,x
C=CCn1c(CCC(O)COCCC)n[nH]c1=S (stereo not drawn),n,n,n,n,n,n
CCCCn1c(=S)[nH]c2ccc(N3CCOCC3)cc2c1=O,x,x,n,x,n,x
O=C(NNC(=S)Nc1ccccc1)c1ccco1,x,u,n,n,n,x
Cc1ccccc1N=Nc1ccc(O)c2ncccc12,u,5.62µM,n,u,n,3.55µM
Cc1cc(C(C)(C)C)oc1C(=O)N(CC(=O)NC1CCCC1)c1cccc(C(F)(F)F)c1,u,23µM,n,u,n,u
COc1ccc(C2CC(c3cccs3)=NN2C(=O)CN2CCCCC2)cc1 (stereo not drawn),n,n,26,n,n,n
CC(CN1CCCCC1)OC(=O)c1ccc2c(c1)OCO2 (stereo not drawn),n,n,n,n,25.2,x
c1ccc(C2=NNC(c3ccccn3)=NN2)nc1,x,x,71,x,33,x
C/C(=N\NC(=O)c1ccccc1)c1ccc(N2CCCCC2)cc1,u,n,77.3,n,48.3,n
c1cncc(-c2noc(-c3cccc4ccccc34)n2)c1,n,u,89.2,n,45.3,n
CC1(C)[C@@]2(C(=O)N(CCC#N)CCC#N)CC[C@]1(C)C(=O)C2,x,n,x,x,x,x
SMILES,VACV Venus inh,Marburg entry inh,Shiga toxin inh,Lassa entry inh,Cycloheximide cs,VACV mCherry inh
O=C(N/N=C/c1c(O)ccc2ccccc12)c1ccc(Br)o1,u,u,n,u,18,2.8µM
CCCc1cnc2c(c1SCc1cccc(C)c1)c(=O)n(C)c(=O)n2C,n,x,x,n,x,n
Cc1nnc(SCC(=O)Nc2ccc(-c3nc4ccccc4s3)cc2)s1,n,u,38.2,10µM,65.0,n
Cc1nc(C)c(-c2ccc(SCc3ccc([N+](=O)[O-])cc3)nn2)s1,x,x,n,x,n,x
Cc1cc(C)n2cc(CSc3ccc(Cl)cc3)nc2n1,x,x,49,x,27,x
CCN(CC)c1ccc(NC(=S)NC(=O)c2ccco2)cc1,n,n,61,u,38,n
CCn1cc(S(=O)(=O)c2cccc(Cl)c2)c(=O)c2cc(F)c(N3CCN(C)CC3)cc21,n,x,x,n,x,n
COc1ccc(OC(=O)CSc2nnc(-c3ccc(F)cc3)o2)cc1,n,n,x,n,x,n
CC1Cc2cc(/C(O)=C3/C(=O)C(=O)N(CCCn4ccnc4)C3c3ccc(F)cc3)ccc2O1 (stereo not drawn),n,n,n,n,21,n
C=CCN(CC=C)CC(O)Cn1c2ccccc2c2ccccc21 (stereo not drawn),u,8.2µM,n,u,n,u
Cc1c(Cl)cccc1NC(=O)Nc1c[nH]c(=O)[nH]c1=O,n,x,x,n,x,n

# Compound activity deposited in PubChem BioAssay by National Center for Advancing Translational Sciences (NCATS).
